From PubChem
USP17 block – inhibitors of human USP17 deubiquitinase; 6.5% of 47,000 active; inhibition, % at 50 µM; A8MUK1; AID 1645855; purified USP17, Ub-rhodamine cleavage fluorescence, 3 h
USP30 block – human USP30 deubiquitinase inhibition; inhibition, % at 25 µM; AID 1645860; Q70CQ3; 5.3% of 47,000 active; purified USP30, Ub-rhodamine cleavage fluorescence
USP28 inh – blocks human USP28 ubiquitin-rhodamine cleavage; Q96RU2; inhibition, % at 25 µM; purified USP28, Ub-rhodamine cleavage fluorescence, 30 min; 3% of 47,000 active
OTUD3 block – blocks human OTUD3 ubiquitin-rhodamine cleavage | 0.7% of 47,000 active | Q5T2D3 | purified OTUD3, Ub-rhodamine fluorescence, 2 h | inhibition, % at 25 µM
Target sequence (Q5T2D3 whole entry, looked up): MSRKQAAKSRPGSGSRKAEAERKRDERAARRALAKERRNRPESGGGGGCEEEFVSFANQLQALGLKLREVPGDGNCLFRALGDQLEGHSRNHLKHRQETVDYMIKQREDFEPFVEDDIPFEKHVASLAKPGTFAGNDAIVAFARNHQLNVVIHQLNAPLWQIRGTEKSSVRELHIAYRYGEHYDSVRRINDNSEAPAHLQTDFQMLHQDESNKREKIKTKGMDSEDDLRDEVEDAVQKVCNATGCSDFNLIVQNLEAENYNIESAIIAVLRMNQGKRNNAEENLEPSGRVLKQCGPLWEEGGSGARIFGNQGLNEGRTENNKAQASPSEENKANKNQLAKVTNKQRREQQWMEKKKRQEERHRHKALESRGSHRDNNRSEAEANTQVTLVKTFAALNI
A number is an active result; i = inactive; nt = no result given. Most compounds without a hit are left out; they make up all but 12% or so of the library. Cut-off read from the data, not from the text of the source: active = inhibition above about 30%; inactive = the rest.

SMILES	USP17 block	USP30 block	USP28 inh	OTUD3 block
CCc1nnc(-c2ccc(=O)n(CC(=O)N3CCN(c4ccccc4)CC3)c2)o1	i	i	i	i
Cc1ccccc1S(=O)(=O)N1CC[C@@H]2[C@H](CC1)N(C)CCS2(=O)=O	i	i	i	i
Cc1ccc(NC(=O)Cn2c(=O)n(CCCCC(=O)NCc3ccco3)c(=O)c3ccccc32)cc1C	i	i	i	i
Cc1ccc(C(C)C(=O)N2CCc3nc4ccccc4c(=O)n3CC2)cc1 (stereo unspecified)	i	30	i	i
O=S(=O)(c1ccccc1)N1CCC2(CN(CCc3ccccc3)C2)C1	i	i	i	i
COCCCn1c(C(=O)NC(C)COC)cc2c(=O)n3cccc(C)c3nc21 (stereo unspecified)	i	i	i	i
Cc1ccc(CN2C(=O)COc3ccccc3C2=O)cc1	i	i	39	i
COc1ccc(S(=O)(=O)Nc2ccc(Nc3ccc(-n4cccn4)nn3)cc2)cc1	47.1	61.7	i	i
COc1ccccc1C(=O)Oc1ccc(-c2ccc(C#N)cc2)cc1	49	i	i	i
COc1cc(C)ccc1-n1c(-c2ccc(F)cc2)cn2c3c(=O)n(C)c(=O)n(C)c3nc12	43	39	i	i
c1ccc(-c2ccc(-c3nc(-c4ccncc4)no3)cc2)cc1	i	i	i	i
C[C@]12C(=O)N(Cc3ccco3)CC(=O)N1CC(c1ccc(Cl)cc1)c1c2[nH]c2ccccc12 (stereo partly specified)	31	i	i	i
COCC(=O)N1CCC[C@@H]2[C@H]1CCCCc1ccccc1OCC(=O)N2C	i	i	i	i
COC(=O)c1cc2cc(NC(=O)c3cccc(Cl)c3)ccc2s1	i	36.4	i	i
O=S(=O)(NC(c1ccccc1)c1ccccc1)c1ccc(-n2cnnn2)cc1	44	49	i	i
COCCCn1cnc2c(-c3ccccc3)cn(CC(=O)NCc3ccccc3)c2c1=O	i	i	i	i
COc1ccccc1CNC(=O)Cn1cnc2c(-c3ccccc3)csc2c1=O	i	32.8	i	i
COc1ccc(C2(c3nc(-c4ccc(S(C)(=O)=O)cc4)no3)CCOCC2)cc1	i	i	i	i
CCOc1ccc(-n2c(SCC(=O)N3CC(=O)Nc4ccccc43)nnc2-c2ccc(OC)cc2)cc1	51	i	35	i
Cc1nc(NC(=O)c2ccc(N3CCOCC3)nn2)sc1C	i	i	i	i
C=C1CCC2C(C)(CCC=C(C)C)C(OC(C)=O)CCC2(C)C1Cc1c(O)c(C)c(C)oc1=O (stereo unspecified)	i	i	i	i
Cc1ccc(CSc2nnc(CN3CCOCC3)n2C)cc1	i	i	i	i
COc1ccc(-c2ccc(NS(=O)(=O)c3ccc(F)cc3)cc2)nn1	i	i	i	i
O=S(=O)(Nc1cccc(-c2nnc(Cc3ccc4c(c3)OCO4)o2)c1)c1ccccc1	i	i	32	i
CCc1cc2c(NCc3ccc(F)cc3)ncnc2s1	32	i	i	i
SMILES	USP17 block	USP30 block	USP28 inh	OTUD3 block
O=C(C1CCCN1S(=O)(=O)c1ccc(Cl)cc1)N1CCN(Cc2ccccc2)CC1 (stereo unspecified)	i	i	i	i
CCN(CC)c1ncc2c(n1)CCC(C(=O)NC(C)c1ccccn1)C2 (stereo unspecified)	i	i	i	i
COc1ccc(-n2nnc(C(=O)Nc3ccccc3F)c2C)cc1	i	i	i	i
COc1ccc(C2CC(=O)c3cc(C#N)c(=O)n(-c4cc(C)ccc4C)c3C2)cc1OC (stereo unspecified)	i	i	i	i
CCc1cc2c3c([nH]c2cc1S(=O)(=O)NC1CCCCC1)CCCC3=O	i	i	i	i
O=C(NCCc1ccccn1)c1cc(-c2ccc(Br)cc2)n[nH]1	80	34	i	i
O=C(COc1ccc(S(=O)(=O)N2CCOCC2)cc1)N1CCC(Cc2ccccc2)CC1	i	i	57	i
O=C(NCc1ccc(Cl)cc1)c1cc2c(s1)-c1ccccc1OC2	87	55	i	i
O=C(Nc1ccc(S(=O)(=O)N2CCCCC2c2cccnc2)cc1)c1ccc2c(c1)OCO2 (stereo unspecified)	i	44	41	i
COc1ccc(C(=O)Nc2cccc(C(=O)OCC(=O)c3ccc(Br)cc3)c2)cc1OC	34	i	i	i
O=C(c1ccc(OCC2CCN(C(=O)C3CCCCC3)CC2)cc1)N1CCOCC1	i	i	i	i
Cc1nc2sc(C(=O)Nc3ccccc3Br)c(N)c2c(C)c1C	46.0	50.6	32.6	i
CN(C)[C@@H]1CN(Cc2cn[nH]c2-c2ccc(F)cc2)CC[C@@H]1CO	nt	i	i	i
COc1cccc(NC(=O)c2nc3c(s2)CCN(C(=O)c2cnc(C)cn2)CC3)c1	i	i	i	i
Cc1scc2nc(C(=O)N3CCCC3)nc(N3CCOCC3)c12	i	i	i	i
C[C@@H]1O[C@@H](O[C@H]2[C@H](O[C@H]3[C@H](O[C@H]4CC[C@@]5(C)[C@@H](CC[C@]6(C)[C@@H]5CC=C5[C@@H]7CC(C)(C)CC(=O)[C@]7(C)CC[C@]56C)[C@@]4(C)CO)O[C@H](C(=O)O)[C@@H](O)[C@@H]3O)OC[C@@H](O)[C@@H]2O)[C@H](O)[C@H](O)[C@H]1O	32	53	49	i
O=C(CCc1nnc2n(Cc3ccccc3)c(=O)c3ccccc3n12)NCc1cccnc1	i	38	i	i
CCC(=O)Nc1nc2cc(NC(=O)c3ccccc3C)ccc2s1	i	i	i	i
O=C(COc1ccccc1)NCc1csc(-c2ccccc2)n1	44.2	31.0	i	i
O=C(CSc1nnc2ccccn12)Nc1ccc2[nH]c(=O)[nH]c2c1	i	i	i	i
O=C(Nc1ccc(F)cc1)C(c1ccccc1)N1CCN(c2ccccn2)CC1 (stereo unspecified)	i	i	i	i
COc1ccc(NS(=O)(=O)c2ccc(/C=C\c3onc(C)c3NC(C)=O)cc2)cc1	i	nt	nt	i
Cc1ccc(-c2cc(C(F)F)n3ncc(C(=O)Nc4ccc(O)cc4)c3n2)cc1	34.6	i	i	i
COc1ccc(CNC(=O)c2ccc(-c3csc(C)n3)cc2)cc1	i	i	i	i
COc1ccc(NS(=O)(=O)/C=C/c2ccc(OC)c(OC)c2)cc1	i	i	i	i
SMILES	USP17 block	USP30 block	USP28 inh	OTUD3 block
Cn1c(NC(=O)c2ccc(Cl)cc2)c(-c2ccccn2)c(=O)c2ccccc21	i	i	i	i
N#Cc1ccc(Oc2nc(F)c(Cl)c3c2N(CC2CCCO2)CCS3(=O)=O)cc1 (stereo unspecified)	46.6	i	i	i
O=C(NCc1ccco1)C1CCN(S(=O)(=O)c2cccc3cnccc23)CC1	34	i	i	i
O=S(=O)(C1CCCCC1)N1CCC(O)(CN2CCOCC2)C1 (stereo unspecified)	i	i	i	i
CCc1nc(SCC(=O)Nc2cc(Cl)ccc2C)c2oc3ccccc3c2n1	54.2	68.2	i	i
CC(=O)Nc1ccc(S(=O)(=O)N2CCCC(C(=O)Nc3cccc4ccccc34)C2)cc1 (stereo unspecified)	i	56	i	i
O=C(COc1ccc(Cl)cc1)NCc1nnc(SCC(=O)NCc2ccc(F)cc2)o1	i	i	i	i
COc1ccc(-c2cc(C(=O)NC3CC3)nn2C2CCS(=O)(=O)C2)cc1 (stereo unspecified)	i	i	i	i
CCOc1ccc(-n2ccnc(SCC(=O)Nc3ccccc3Cl)c2=O)cc1	30	i	i	i
O=C1OC(C(=O)N2CCN(S(=O)(=O)c3ccc(F)cc3)CC2)Cc2ccccc21 (stereo unspecified)	i	i	i	i
CC[C@@]1([C@@H]2O[C@@H]([C@H]3O[C@@](O)(CO)[C@H](C)C[C@@H]3C)C[C@@H]2C)CC[C@H]([C@]2(C)CCC3(C[C@H](O)[C@@H](C)[C@@H]([C@@H](C)[C@H](OC)[C@H](C)C(=O)O)O3)O2)O1 (stereo partly specified)	i	i	i	i
Cc1ccccc1[C@H]1C[C@@H](O)[C@@H](O)[C@@H]1NC(=O)c1cccc(C#N)c1	i	47	i	i
